# Source: PubChem BioAssay
# MenB inh: blocks the Mycobacterium tuberculosis MenB enzyme. MenB enzyme assay, absorbance read-out. P9WNP5. 100,000 compounds, 0.43% hits. inhibition, % (no concentration beside the values); in the data active means inhibition above about 21%, passing the limit was not always enough
# Target sequence (P9WNP5 whole entry, looked up): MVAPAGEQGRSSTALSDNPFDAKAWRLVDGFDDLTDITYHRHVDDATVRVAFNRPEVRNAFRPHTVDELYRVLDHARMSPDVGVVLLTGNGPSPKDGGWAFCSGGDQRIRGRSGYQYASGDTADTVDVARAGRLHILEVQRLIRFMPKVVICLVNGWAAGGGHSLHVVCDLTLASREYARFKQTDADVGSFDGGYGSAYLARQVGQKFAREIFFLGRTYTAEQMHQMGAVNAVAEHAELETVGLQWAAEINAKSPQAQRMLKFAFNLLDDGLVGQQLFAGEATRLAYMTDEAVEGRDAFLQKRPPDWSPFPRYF
# PV pol inh: poliovirus RNA polymerase inhibition; poliovirus polymerase elongation, fluorescence polarization; hits give low values; AID 588519; P03300; 150,000 compounds, 0.66% hits; % elongation, % (compound at 16.7 µg/mL); in the data active means % elongation below about 90%
# MbtI inh: MbtI salicylate synthase inhibition. P9WFX0. purified MbtI enzyme, fluorescence intensity read-out. inhibition, % (concentration not given with the values). 100,000 compounds, 0.89% hits; in the data active means inhibition mostly above about 56%, no sharp cut-off; inactive means mostly below about 77%
# AID504770: growth inhibitors of E. coli YBA685 in a screen for V. cholerae RctB (chromosome II replication) inhibitors; 130,000 compounds, 0.27% hits; z-score (test concentration not listed); E. coli YBA685 rctB-dependent plasmid, OD600 growth, 3 h; hits give low values; in the data active means z-score below about -2, passing the limit was not always enough
# Numbers stand for hits; . = inactive; / = no result given; ! = not confirmed by another sample. This is a sample that favours compounds with a hit; in the whole collection about 1.4% have one here.
SMILES,MenB inh,PV pol inh,MbtI inh,AID504770
O=C(c1c(F)cccc1F)N1CCN(C/C=C/c2ccccc2)CC1,.,.,.,.
CCN(CC)C(=O)C1CCN(Cc2cccc(OC)c2OC)CC1,.,.,.,.
COc1ccc(CCC(O)C2(O)CCCCC2)cc1 (configuration not stated),.,.,/,.
CCOC(=O)Cn1cnc2sc(C(=O)OCC)c(C)c2c1=O,48,.,.,.
O=c1[nH]snc1N1CCCCC1,.,64,.,.
CCn1c(C)c(C)c2cc(C(=O)NC3CCCC3)ccc21,.,.,.,.
Cn1nc(-c2ccccc2F)c2cc(C(=O)Nc3ccc(S(N)(=O)=O)cc3)sc21,.,.,.,.
O=C(O)C1C2C=CC3(CN(c4ccc(Cl)c(F)c4)C(=O)C13)O2 (configuration not stated),.,.,/,.
CC(C)C(=O)Nc1cccc2nsnc12,.,.,/,.
COc1ccc(Cn2c(=O)c3ccccc3n3c(-c4ccccc4O)nnc23)cc1,.,.,.,.
c1coc(-c2nnc(-c3ccco3)nn2)c1,.,43.0,.,.
O=C1Nc2ccccc2-c2ccccc2N1,.,.,.,.
N#Cc1ccc(/C=N/n2cnc3sc4c(c3c2=O)CCC4)cc1,.,.,.,.
CN(C(=O)Cc1c(C(=O)O)[nH]c2ccccc12)c1ccccc1,/,/,/,.
NC(=O)C1CCN(Cc2ccccc2)CC1,.,.,.,.
CCOc1ccccc1NC(=O)COc1ccccc1F,/,.,.,.
CC1CCCC(C)N1C(=O)COc1ccc(-c2nnco2)cc1 (configuration not stated),.,.,.,.
N#CCn1c(Cc2ccccc2)nc2ccccc2c1=O,48,.,.,.
O=C1C=CC(=O)N1c1ccc(C(F)(F)F)cc1,/,/,/,.
CCC(C)NC(=S)Nc1ccccc1 (configuration not stated),30,.,.,.
COc1ccc2c(c1)C(C(C#N)C#N)C(C#N)=C(N)O2 (configuration not stated),/,/,/,-2.4
O=C(O)/C=C/C(=O)c1ccc(F)cc1,/,43,74,.
COc1ccc(C=C2C(=O)NC(=O)NC2=O)cc1,.,.,.,.
CC(OC(=O)C1=NNC(=O)CC1)C(=O)Nc1cccc(Cl)c1 (configuration not stated),.,.,.,.
CC(=O)Nc1cccc(SSc2cccc(NC(C)=O)c2)c1,.,.,97,.
SMILES,MenB inh,PV pol inh,MbtI inh,AID504770
Cn1cc(NC(=O)NC2CCCCC2)c2ccccc2c1=O,.,22,.,.
CCc1c(C)c(C#N)c2nc3ccccc3n2c1NCC(C)C,.,.,.,.
NC(=O)CC1C=CS(=O)(=O)C1 (configuration not stated),/,.,.,.
CCOC(=O)c1s/c(=N/N=C(C)C)n(C)c1C,.,.,56,.
O=C(O)C1CSC2(CCN(Cc3ccccc3)CC2)N1 (configuration not stated),37.7,.,.,.
Cn1c(=O)c2ncnnc2n(C)c1=O,.,63.0,.,-2.3
O=C1C=CC(=O)C(CCC2=CC(=O)C=CC2=O)=C1,.,.,98,.
COC(=O)c1c(-c2cccs2)csc1NC(=O)c1ccc(OC)c(OC)c1,/,69,/,/
CO/N=C(/C(=O)N[C@@H]1C(=O)N2C(C(=O)O)=C(COC(C)=O)CS[C@H]12)c1csc(N)n1,.,.,.,-3.15
CCOc1ccc(NC2=CC(=O)CCC2)cc1,.,.,.,.
CCCCn1c(=S)[nH]c2ccccc21,.,.,.,.
Cc1cnc2c(c1)N1CCC2CC1,39,.,.,.
CC(C)(O)c1nnn(Cc2ccccc2)c1C(C)(C)O,.,.,/,.
CN(Cc1nc(-c2ccccc2)no1)C(=O)CC(C)(C)C,.,.,.,.
CCCCNC(=O)CC1Sc2ccccc2NC1=O (configuration not stated),.,.,.,.
CCCn1c(SCC(=O)c2cccs2)n[nH]c1=O,.,/,64,.
Sc1ccc2c(c1)OCCCO2,.,.,94,.
Cc1c(-c2ccccc2)c(=O)oc2cc(OCC#N)ccc12,.,.,.,.
O=C1Nc2ccccc2C(=O)C1(O)O,43,.,.,.
O=C(/C=C/c1ccccc1)NC(=S)Nc1ccc(-c2nc3ccccc3o2)c(O)c1,.,.,.,.
CCN(CC)C(=O)Oc1cc(COC)nc(-c2ccccc2)n1,/,/,/,-3
Cc1ccc(C(=O)Sc2nc(C)cc(C)n2)cc1,.,.,78,.
COc1cccc(OC)c1C(=O)c1cc[n+](C)cc1,.,.,.,.
Cc1ccc(NC(=O)c2cc3c(Cl)nc4ccc(C)cc4c3s2)c(Cl)c1,/,63,/,/
NCCN1CCCC1=O,28,.,.,.
SMILES,MenB inh,PV pol inh,MbtI inh,AID504770
Cc1ccc(NC(=O)Nc2cn(C)c(=O)c3ccccc23)c(Cl)c1,/,80.0,/,/
O=C1CC(Sc2ccccn2)C(=O)N1c1ccccc1 (configuration not stated),/,/,/,.
CN1CCN(C(=O)c2ccccc2C(=O)O)CC1,.,.,.,.
Oc1c(C(c2ccc(C(F)(F)F)cc2)N2CCOCC2)ccc2cccnc12 (configuration not stated),.,.,64,.
Oc1c(Br)cc(Cl)cc1/C=N/c1ccccn1,.,75.0,.,.
CSc1ncc2c(n1)-c1ccccc1N(C)S2(=O)=O,.,.,.,.
O=c1c(=NNc2nn[nH]n2)c(=O)c2ccccc12,.,-20.0,.,.
CC(=O)n1c2ccccc2c2ccccc21,/,/,/,.
CCc1ccccc1NC(=O)c1sc2[nH]c(=O)c(C(=O)O)cc2c1N,/,/,/,.
CCOCCCNc1n[nH]c(=S)s1,.,88.0,.,.
CCCCNS(=O)(=O)c1ccc2[nH]c(=S)[nH]c2c1,.,88.0,.,.
Cc1cc(/C=N/N2CCN(C)CC2)c(C)n1CC(F)(F)F,.,.,.,.
CC(C)(C)OC(=O)N1CCN(C2CC(=O)N(c3ccccc3)C2=O)CC1 (configuration not stated),.,.,.,.
COc1c(N2CCNC(C)C2)c(F)cc2c(=O)c(C(=O)O)cn(C3CC3)c12 (configuration not stated),.,.,.,-3.5
COc1ccc(C(=O)OCC(=O)c2ccc3[nH]c(=O)[nH]c3c2)c(OC)c1,.,88,.,.
N#Cc1c(NC(NC(=O)c2ccco2)(C(F)(F)F)C(F)(F)F)sc2c1CCCCC2,.,.,.,.
Cc1ccc(C(=O)/C=C/Nc2ccc(F)c(Cl)c2)o1,.,.,.,.
COC(=O)c1c(NC(=O)CCCOc2ccc(C)cc2)sc2c1C(C(=O)OC)CC2 (configuration not stated),/,71,/,/
COC(=O)c1c(-c2cccs2)csc1NC(=O)c1cccc(Cl)c1,/,82.0,/,/
CCn1c2ccccc2c2cc(C=C(C#N)C#N)ccc21,.,.,.,.
COc1c(O)cc2c(c1O)C1OC(CO)C(O)C(O)C1OC2=O (configuration not stated),43.0,.,.,/
CC1=Nc2ccc(N)cc2C1(C)C,.,.,.,.
O=C1COc2ccc(-c3cc(-c4ccccc4)c4c(n3)-c3ccccc3OC4)cc2N1,/,.,/,/
CCOC(=O)c1cccc2ncccc12,.,.,96,.
